Bioassay records: PubChem, The Scripps Research Institute Molecular Screening Center
Sampled rows, rich in hits. Any-hit rate of the full collection: about 2.9%.
pPAFAH inh: pPAFAH (human) enzyme inhibition | Q13093 | recombinant pPAFAH, FP-rhodamine probe fluorescence polarization | inhibition, % at 3.39 µM | actives 1.5% (n = 330,000) | AID 463082;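 active = inhibition above the mean inhibition across the screen plus 3 SD, cut at about 25% in these data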;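 note: inhibitors block binding of the rhodamine activity-based probe so polarization drops; 0% = enzyme with DMSO and 100% = wells lacking pPAFAH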
Target sequence (Q13093 whole entry, looked up): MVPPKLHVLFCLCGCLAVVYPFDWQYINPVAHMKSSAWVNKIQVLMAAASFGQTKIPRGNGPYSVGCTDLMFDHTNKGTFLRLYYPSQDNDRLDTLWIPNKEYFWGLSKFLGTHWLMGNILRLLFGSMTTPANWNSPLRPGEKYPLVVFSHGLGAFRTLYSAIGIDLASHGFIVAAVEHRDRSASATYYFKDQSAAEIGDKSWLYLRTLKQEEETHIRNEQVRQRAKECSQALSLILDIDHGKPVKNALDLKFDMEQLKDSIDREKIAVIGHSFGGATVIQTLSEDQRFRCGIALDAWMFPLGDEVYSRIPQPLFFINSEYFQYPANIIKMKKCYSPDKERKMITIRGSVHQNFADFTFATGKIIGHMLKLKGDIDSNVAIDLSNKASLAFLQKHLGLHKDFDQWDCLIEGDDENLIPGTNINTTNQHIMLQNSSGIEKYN
EBNA-1 inh: blocks EBNA-1 binding to DNA | inhibition, % at 14.8 µM | EBNA-1 DNA binding, fluorescence polarization | actives 0.34% (n = 300,000); in the data active = inhibition above about 28%
PAFAH2 inh: PAFAH2 (human) inhibition | Q99487 | recombinant PAFAH2, FP-rhodamine activity probe, fluorescence polarization | actives 0.99% (n = 340,000) | AID 492956 | inhibition, % at 3.39 µM;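 active = inhibition above the mean over all tested compounds plus 3 SD, cut at about 30% in these data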;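 note: inhibitors block probe labeling of enzyme so polarization drops; 0% = enzyme with DMSO and 100% = wells lacking PAFAH2 protein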
ZTA DNA inh: blocks Epstein-Barr virus ZTA, an EBNA-1 counter-screen. P03206. AID 2234. ZTA-DNA binding, fluorescence polarization. inhibition, % at 11 µM. actives 0.15% (n = 320,000); in the data active = inhibition above about 33%
PAFAH1B3 inh: inhibitors of human PAFAH1B3 | AID 492972 | Q15102 | recombinant PAFAH1B3, FP-rhodamine probe, fluorescence polarization | actives 0.28% (n = 340,000) | inhibition, % at 3.39 µM;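 active = inhibition above the screen-wide average of all tested compounds plus 3 SD, cut at about 25% in these data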;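 note: 0% = enzyme with DMSO only and 100% = wells lacking PAFAH1B3 protein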
PAFAH1B2 inh: PAFAH1B2 (human) inhibition; recombinant PAFAH1B2, FP-rhodamine activity probe, fluorescence polarization; P68402; inhibition, % at 3.39 µM; actives 1.2% (n = 340,000);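 active = inhibition above the mean of all tested compounds plus 3 SD, cut at about 24% in these data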;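 note: 0% = enzyme with DMSO and 100% = wells lacking PAFAH1B2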
EBNA-1 inh conf: EBNA-1 (EBV) inhibition, confirmation | shares compounds with EBNA-1 inh | Recombinant EBNA-1 DBD, Cy5-DNA fluorescence polarization | inhibition, % at 14.8 µM | actives 35% (n = 830) | AID 2292;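 active = mean inhibition across replicates above a set limit taken from the earlier primary screen, cut at about 28% in these data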;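 note: plate controls were EBNA-1 protein with DMSO for no effect and wells lacking EBNA-1 for full effect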
ZTA counter trip: counter-screen for EBNA-1 inhibitors: Epstein-Barr virus ZTA inhibitors, triplicate; shares compounds with EBNA-1 inh; Zta-ZRE DNA binding, Cy5 fluorescence polarization; inhibition, % at 11.1 µM; 830 tested, under 10 active; AID 2328;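 active = mean inhibition over triplicates above a set limit taken from the primary EBNA-1 screen, cut at about 37% in these data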;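 note: purified full length Zta protein with Cy5 labeled ZRE DNA probe; 0% = Zta with DMSO and 100% = wells lacking Zta protein; inhibitors lower polarization by freeing the labeled DNA probe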
* hit, by the source's call; . = no result given.

SMILES	pPAFAH inh	EBNA-1 inh	PAFAH2 inh	ZTA DNA inh	PAFAH1B3 inh	PAFAH1B2 inh	EBNA-1 inh conf	ZTA counter trip
Cc1ccc(NC(=S)NC(=O)c2ccc(F)cc2)cc1S(=O)(=O)Nc1ccccc1Cl	10	28*	-22	5	-3	2	-7	-13
O=C(COc1ccccc1)NC1CCCCCCC1	3	10	7	-25	1	6	.	.
COc1ccc(NC(=O)COc2ccc3c(C)cc(=O)oc3c2)cc1S(=O)(=O)N1CCCCC1	0	101*	-17	17	-28	-9	67*	10
Cc1ccc(-c2csc3ncnc(SCC(=O)Nc4nnc(C)s4)c23)cc1	10	38*	-11	-5	-4	4	17	-2
O=C(CCn1c(=S)[nH]c2ccccc2c1=O)Nc1cccc(Cl)c1	1	28*	-9	7	-6	-4	15	5
NS(=O)(=O)c1ccc(NC(=O)COC(=O)/C=C/c2ccc([N+](=O)[O-])cc2)cc1	3	25	2	-3	6	-1	.	.
Cc1cccc(NC(=O)c2cc(=O)[nH]c3ccccc23)c1	6	0	9	-2	7	8	.	.
NC(=O)CSc1nnc(-c2cc(-c3ccc(Cl)cc3)nc3ccccc23)o1	-4	2	-5	-6	6	3	.	.
CC(=O)Nc1ccc(NC(=O)Cc2sc(-c3cccnc3)nc2-c2ccc(C)cc2)cc1	7	54*	-5	4	14	1	52*	7
O=C(c1ccc(CN2CCc3ccccc3C2)cc1)N1CCc2ccccc2C1	2	38*	1	2	6	2	-16	-5
COc1ccccc1NC(=O)c1c(N=Cc2c(O)ccc3ccccc23)cnn1C	-5	39*	-10	8	-5	5	9	2
Cc1ccc(NC(=O)CSc2nnc(-c3ccc(S(=O)(=O)N4CCCC4)cc3)o2)cc1C	1	108*	-16	-11	-8	4	56*	194*
CCOc1ccc(NC(=O)c2cccc(NC(=O)c3ccccc3)c2)cc1	-2	46*	-8	0	6	2	37*	-3
O=C(CSc1nc2ccc(NC(=O)CSc3nnnn3-c3ccccc3)cc2s1)Nc1ccccc1	-11	49*	-19	-3	-24	-13	61*	0
Oc1ccc(N=Nc2ccccc2C(F)(F)F)c2cccnc12	21	95*	1	5	13	1	-1	2
O=C1OC2(CCCCC2)OC(=O)C1=CNc1nccs1	-1	0	18	-14	2	2	.	.
O=C(NC1CCCCC1)c1cc(-c2ccc(Cl)cc2)on1	-2	7	-8	2	-5	4	.	.
O=C(Nc1ccc(Cl)cc1)Nc1ccc(S(=O)(=O)Nc2ncccn2)cc1	0	-2	-5	11	2	-1	.	.
COCC(C)n1c(SC(C)C(=O)NC2CCCCC2C)nc2ccccc2c1=O (centres undefined)	1	1	5	5	-2	0	.	.
Cc1[nH]c2c(C)cccc2c1CC(=O)O	1	0	16	5	7	6	.	.
Cc1ccc(Nc2nc(NCC3CCCO3)nc(N)c2[N+](=O)[O-])cc1C (centres undefined)	2	122*	-3	8	-3	2	110*	16
NC1=NC(=O)/C(=C/c2ccc(Br)cc2)S1	6	4	2	1	2	2	.	.
CCOc1ccc(-n2nnc3c(=O)n(CC(=O)N4CCCc5ccccc54)cnc32)cc1	5	6	-4	4	1	1	.	.
O=C(Nc1ccc2c(c1)CCC2)c1cc(=O)[nH]c2ccccc12	6	51*	8	11	-5	-2	29*	-16
C=CCN(C(=O)CCC(=O)Nc1cc(C)on1)C(C(=O)NC(C)(C)C)c1ccc(OC)cc1 (centres undefined)	6	-13	7	-17	12	-1	.	.
SMILES	pPAFAH inh	EBNA-1 inh	PAFAH2 inh	ZTA DNA inh	PAFAH1B3 inh	PAFAH1B2 inh	EBNA-1 inh conf	ZTA counter trip
Cc1cc(C)cc(NC(=O)Cn2c(-c3ccccc3Cl)nc3ccccc32)c1	3	60*	1	1	-4	1	-10	-9
Cc1ccc(NC(=O)COC(=O)/C(=C/c2cccs2)c2cccs2)cc1S(=O)(=O)N(C)C	-8	8	-33	-2	-32	-16	.	.
COC(=O)c1sccc1NC(=O)c1ccc(C(C)C)cc1	2	0	-6	-15	7	1	.	.
O=C(O)c1cc(-c2ccco2)nn1-c1ccc(Cl)cc1	.	.	9	.	1	6	.	.
CN(CC(=O)Nc1ccccc1C(=O)Nc1ccccc1)C1CCCCC1	-7	.	1	.	12	3	.	.
C=CCOc1ccc(-c2nc3c(c(=O)[nH]c(=O)n3Cc3ccccc3)n2CCCOC)cc1	6	29*	-1	16	7	-1	-2	-3
Cn1c(=O)n(C)c2cc(/C=C3/NC(=O)N(Cc4ccccc4)C3=O)ccc21	6	134*	-9	-7	9	4	113*	1
CC(=O)N1CCN(c2ccc(NCc3cccs3)cc2)CC1	15	-6	1	10	4	4	.	.
COc1ccc(C(=O)Nc2nc3ccccc3s2)c(OC)c1	-2	-3	-5	-3	6	0	.	.
CCOC(=O)c1ccc(NC(=O)Cn2c(-c3nonc3N)nc3ccccc32)cc1	-7	31*	-10	27	-6	5	32*	19
COc1cc2cccc(OC)c(=O)c2c(OC)c1OC	-3	-10	-3	-8	8	-1	.	.
CN1CCN(c2ccc(-c3cccc(NC(=O)COc4ccc(Cl)cc4Cl)c3)nn2)CC1	6	28*	-5	18	4	0	51*	-4
CCCCn1c(=O)[nH]c2nc3cc(NC(C)=O)ccc3nc2c1=O	4	0	7	0	5	6	.	.
NS(=O)(=O)c1ccc(CCNC(=O)C2CCC(CNS(=O)(=O)c3ccc(Br)s3)CC2)cc1 (centres undefined)	4	59*	5	-13	2	5	24	-6
Nc1ccc2nc(-c3cccc(-c4nc5ccc(N)cc5[nH]4)c3)[nH]c2c1	6	-10	7	-22	31*	24*	.	.
